High-throughput results: PubChem BioAssay, National Center for Advancing Translational Sciences (NCATS)
Most compounds without a hit are left out; they make up all but 2.4% or so of the library.
Cruzain inh Det – blocks cruzain activity in presence of Triton detergent. hit rate 0.43% among 200,000. P25779. purified cruzain, Z-FR-AMC fluorescence, 0.01% Triton. Potency, µM, for inactives: max response, negative = inhibition, actives largely listed as inhibitors;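 also: plate controls were neutral wells for no effect and buffer without enzyme for full effect; nearly all actives have a fitted effect of over 40% in size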
Target sequence (P25779 123-467 limits assumed): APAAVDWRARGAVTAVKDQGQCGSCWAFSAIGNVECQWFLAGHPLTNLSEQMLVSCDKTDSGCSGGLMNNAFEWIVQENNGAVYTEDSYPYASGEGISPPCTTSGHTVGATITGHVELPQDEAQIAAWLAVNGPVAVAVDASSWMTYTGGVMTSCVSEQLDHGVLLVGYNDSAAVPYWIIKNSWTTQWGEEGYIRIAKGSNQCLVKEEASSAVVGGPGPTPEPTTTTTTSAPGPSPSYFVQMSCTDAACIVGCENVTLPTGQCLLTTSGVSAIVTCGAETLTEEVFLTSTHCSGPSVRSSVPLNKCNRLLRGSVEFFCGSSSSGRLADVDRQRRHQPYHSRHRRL
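Purified cruzain (1.5 nM final) was preincubated with compounds for 15 min at room temperature in 100 mM sodium acetate pH 5.5, 5 mM DTT, 0.01% Triton X-100. Reaction started with 2 uM Z-FR-AMC; AMC fluorescence change over 60 s gave activity.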
Cruzain noTriton – inhibitors of Trypanosoma cruzi cruzain without detergent; P25779; purified cruzain, Z-FR-AMC fluorescence, no detergent; Potency, µM, for inactives: max response, negative = inhibition, hits mostly inhibitors; hit rate 2.3% among 200,000; AID 1476;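 also: plate controls were enzyme without inhibitor for no effect and buffer without enzyme for full effect; nearly all actives have a fitted effect of over 40% in size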
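Purified cruzain at 1.5 nM, pre-incubated 15 min with compound at room temperature in 100 mM sodium acetate pH 5.5, 5 mM DTT, 0.00005% Triton X-100. Reaction started with 2 uM Z-FR-AMC; AMC fluorescence increase over 60 s gives rate.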
Numbers without * were called inactive; ? = inconclusive. Calls follow the shape of the dose curve; as a rule, active = well fitted curve in the direction sought with a large enough effect; inconclusive = small, poorly fitted or top-dose-only effect, or another doubt; inactive = no such curve, though single readings can be large; an effect the other way counts as inactive or inconclusive. Potency is read from the fitted curve at half-maximal effect.

SMILES	Cruzain inh Det	Cruzain noTriton
O=C1C2=C(Nc3ccccc3SC2c2ccc(Cl)c(Cl)c2)c2ccccc21 (stereo not given)	-2.2%	10µM*
COc1ccc(-c2nc(C(=O)N3CCN(C)CC3)sc2-c2ccc(OC)cc2)cc1	-3.7%	2.4%
Cc1ccc(Cl)cc1N1CCN(S(=O)(=O)c2cn(C)c(C)n2)CC1	-1.4%	0.1%
CCOc1ccc(-c2nnc(SCC(=O)Nc3cccc(OC)c3)nc2-c2ccc(OCC)cc2)cc1	0.6%	-10.3%
Cc1ccc(NC(=O)c2oc3ccc(S(=O)(=O)N4CCCCC4)cc3c2C)cc1C	1.8%	5.7%
COc1ccc(Nc2c(-c3ccc(C)o3)nc3cc(C)ccn23)cc1	-12.1%	-13.8%
C=CCn1c(SCn2nnc3ccccc3c2=O)nc2scc(-c3cccs3)c2c1=O	3.8%	7.94µM*
CCn1c2ccccc2c2cc(/C=N/NC(=O)c3ccccc3C)ccc21	-21.5%	31.6µM*
Cc1cccc(C)c1NC(=O)CSc1ncc2c(n1)-c1ccc(Cl)cc1N(Cc1ccccc1)S2(=O)=O	1.6%	-11.6%
CCOC(=O)C1=C(C)NC(=S)NC1c1ccc(OC(=O)c2ccco2)cc1 (stereo not given)	-7.9%	?
COc1cc(NC(=O)CN2CCN(c3ccccc3)CC2)c(C)cc1[N+](=O)[O-]	-1.3%	?
CCOc1ccc2c(c1)C(c1ccc(C)cc1)=NNC(c1ccc(OC)cc1)=N2	-2.3%	15.8µM*
Cc1c(C(=O)NCc2ccc3c(c2)OCO3)oc2ccc(S(=O)(=O)N3CCCC3)cc12	-0.9%	15.8µM*
COCCOC(=O)c1c(C)n(S(=O)(=O)c2ccc(C)cc2)c2ccc(NS(=O)(=O)c3ccc(C)cc3)cc12	-2.6%	10µM*
NS(=O)(=O)c1ccc(CCNc2nc3c(-c4cccc(F)c4)nnn3c3ccccc23)cc1	1.5%	20µM*
CC(C)C(=O)Nc1cccc(C(=O)Nc2nnc(C(F)(F)F)s2)c1	-4.9%	-3.3%
O=C(Cc1ccc(Cl)cc1)Nc1ccc(N2CCCC2)cc1	3.5%	6.31µM*
N=C1SC(c2ccccc2)C(=O)N1c1ncc(Cc2ccccc2)s1 (stereo not given)	1.6%	7.94µM*
Cc1nc(-c2ccc(S(=O)(=O)N3CCCCCC3)cc2)cs1	-1.6%	-11.7%
COc1ccc(CC[N@+]2(C)COc3cc4oc(=O)cc(C)c4cc3C2)cc1OC	1.7%	7.5%
COc1ccc(NC(=O)c2ccccc2NC(=O)CSc2ccccc2)cc1	-1.1%	-18.6%
O=C(NC1CC(=O)N(c2ccc(F)cc2)C1)c1ccc(S(=O)(=O)N2CCOCC2)cc1 (stereo not given)	0.7%	-2.9%
Cc1nn(-c2ccccc2Cl)c(Cl)c1/C=N/Nc1nc2ccccc2s1	-1.9%	12.6µM*
O=C(CSc1ncc2c(n1)-c1cc(Cl)ccc1N(Cc1ccccc1F)S2(=O)=O)Nc1cccc(C(F)(F)F)c1	-1.0%	15.8µM*
O=C(O)CCC(=O)Nc1ccc(N2CCCCCC2)cc1	2.9%	-5.1%
SMILES	Cruzain inh Det	Cruzain noTriton
COc1ccc(-c2nc3cnc(Nc4cccc(OC)c4)nc3n(Cc3cccs3)c2=O)cc1	1.7%	?
CC(C)C[C@H](NC(=O)OC(C)(C)C)c1nnc(SCc2ccccc2)o1	-2.5%	11.6%
COc1ccc(-c2nnc(SCC(=O)NCCc3ccccc3)nc2-c2ccc(OC)cc2)cc1	1.0%	-9.1%
Cc1ccccc1-c1cc(C(=O)Nc2sc(C(=O)OC(C)C)c(C)c2C#N)c2ccccc2n1	0.2%	10µM*
Cc1[nH]c2ccccc2c1C(=O)CSc1ccccc1	-5.4%	1.9%
COc1cccc(CNCCCSc2nnnn2C)c1OC	-0.2%	-1.6%
O=C(c1ccc2c(c1)N(Cc1ccc(F)cc1)C(=O)c1ccccc1S2(=O)=O)N1CCCCCC1	-2.3%	6.6%
CC(=O)NC(C(=O)O)C(C)(C)SN=O (stereo not given)	3.9%	-5.9%
Cc1ccc(-c2nc3ccccc3[nH]2)cc1NC(=O)c1sc2cc(Cl)ccc2c1Cl	-2.8%	7.94µM*
CCOC(=O)c1c(C)oc2ncnc(Nc3cc(C)cc(C)c3)c12	-0.1%	-8.4%
O=[N+]([O-])c1cc([N+](=O)[O-])c2ccccc2c1	-5.4%	-4.5%
CC1(OC(=O)c2ccco2)C(=O)C2=COC(C3CC3)=CC2=C(Br)C1=O (stereo not given)	2.9%	7.7%
Cc1nn(-c2ccccc2)c(OC(=O)c2ccccc2F)c1S(=O)(=O)c1ccccc1	-1.1%	4.6%
Cc1ccccc1CN1C(=O)c2ccccc2S(=O)c2ccc(C(=O)NCc3ccc4c(c3)OCO4)cc21 (stereo not given)	1.6%	-16.1%
Clc1ccc(-c2nnc(-c3ccc(Br)cc3)c(N3CCSCC3)n2)cc1	1.4%	20µM*
Cc1cccc(NC(=O)CN2C(=O)N/C(=C/c3ccc(C)s3)C2=O)c1	-3.7%	3.98µM*
O=C(Nc1c(O)c2ccccc2oc1=O)c1ccccc1Cl	-1.6%	17.3%
O=C(CSc1nc2ccccc2o1)Nc1nc(-c2ccccc2)c(-c2ccccc2)s1	-0.5%	12.6µM*
COc1ccc(N(C(=O)c2ccc(C(C)(C)C)cc2)S(=O)(=O)c2ccc(Cl)cc2)cc1	-2.8%	10µM*
CCc1c2c(nc3cccc(C(C)C)c13)-c1cccc(=O)n1C2	-27.0%	-4.5%
Cc1ccccc1NC(=O)Cn1nnc(C(=O)NCCc2ccccc2)c1N	-4.8%	-12.1%
Cc1ccc(S(=O)(=O)Nc2ccc3c(c2)c(C(=O)OC(C)C)c(C)n3S(=O)(=O)c2ccc(C)cc2)cc1	-3.0%	5.01µM*
CCS(=O)(=O)N1CCC2(CC1)OC(=O)C(C)=C2C(=O)NCc1ccc(OC)c(OC)c1	-0.3%	-25.6%
Brc1cc2c(cc1/C=N/Nc1nc3ccccc3s1)OCO2	-5.9%	20µM*
O=C(COC(=O)CNC(=O)c1ccc(Cl)cc1)Nc1ccc2c(c1)OCCO2	14.1µM*	10µM*
SMILES	Cruzain inh Det	Cruzain noTriton
COc1ccc(N(C(=O)c2cccc(C)c2)S(=O)(=O)c2ccc(Cl)cc2)cc1	-3.0%	-29.5%
COc1ccc(/C=C2\SC(=NCc3ccccc3)NC2=O)cc1	-8.2%	4.2%
CCOc1cc(/C=C(/C#N)C(=O)Nc2ccc(O)cc2)cc(Br)c1O	-1.5%	-13.4%
Cc1ccc(S(=O)(=O)c2cn(CC(=O)Nc3cccc(Cl)c3)c3ccccc3c2=O)cc1	-1.8%	31.6µM*
COc1ccc(-c2nc3cnc(N(C)C)nc3n(C[C@H]3CCCO3)c2=O)cc1	-0.5%	12.9%
CC(=O)N1CCC2(CC1)CCN(c1ccccc1)CC2	4.5%	-1.1%
COc1ccc(S(=O)(=O)c2cn(CC(=O)Nc3cc(C)ccc3C)c3ccccc3c2=O)cc1	0.1%	-5.0%
COc1cccc(C(=O)Nc2ccccc2-c2nc3ccccc3s2)c1	0.1%	6.7%
COc1ccc(S(=O)(=O)c2c(O)c(C)cc(NS(=O)(=O)c3ccc(Cl)cc3)c2C(C)C)cc1	-0.9%	?
Cc1cc2ccccc2n1CCNC(=O)C1CCCC1	4.1%	-5.9%
COc1cccc(-c2nnc3n(Cc4ccc(C)cc4)c(=O)c4ccccc4n23)c1O	-1.5%	-4.2%
Cn1c(=O)c(-c2ccc(F)cc2)nc2cnc(N3CCOCC3)nc21	2.4%	-2.9%
Cc1ccc2c(C(=O)CSc3ccccc3)c(C)[nH]c2c1	2.2%	12.6µM*
Cc1ccc(CN2C(=O)C3(c4ccccc42)N(c2cccc(C(F)(F)F)c2)C(=O)CS3(=O)=O)cc1 (stereo not given)	-8.9%	12.6µM*
Cc1ccc(NC(=O)c2c(C)oc3c2C2=NCCN2C=N3)cc1F	-0.9%	-3.9%
O=C1CS(=O)(=O)C2(C(=O)N(Cc3ccc(F)cc3)c3ccccc32)N1c1cccc(C(F)(F)F)c1 (stereo not given)	-6.7%	?
C=CCOC(=O)N[C@@H](CCc1ccccc1)C(C(C)=O)C(C)=O	3.9%	0.0%
